Screening results: PubChem, National Center for Advancing Translational Sciences (NCATS)
BAZ2B inh: qHTS Assay for Inhibitors of BAZ2B. Bromodomain adjacent to zinc finger domain protein 2B (Homo sapiens), Q9UIF8. AlphaScreen BAZ2B-H3K14Ac peptide displacement. Potency, µM (top dose mostly 114 µM), without a hit: top-dose activity change, negative = inhibition, actives largely listed as inhibitors. 4.4% of 360,000 active; further: on the % scale 0 is the no-effect control and ±100 the full control effect; nearly all actives have a fitted effect of over 60% in size
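In this displacement format the biotinylated H3(5-23) peptide acetylated at Lys14 serves as ligand at 50 nM, with BAZ2B at 50 nM in PBS pH 7.4 containing 0.01% Tween-20. Donor and acceptor beads are 10 ug/mL final.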
Sfp inh: qHTS Assay for Inhibitors of Bacillus subtilis Sfp phosphopantetheinyl transferase (PPTase) | Potency, µM, for inactives: largest response in the series, negative = inhibition, most hits filed as inhibitors | 3.5% of 310,000 active | Biochemical Sfp PPTase activity, qHTS;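 further: the enzyme is Sfp with the accession as filed and its product quenches rhodamine fluorescence; 0% = enzyme reaction without inhibitor and -100% = no enzyme wells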
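Sfp 15 nM + cpd, 15 min RT; start w/ rhodamine-CoA 5 uM, BHQ-2-YbbR 12.5 uM (final); 50 mM Hepes pH 7.6, 10 mM MgCl2, 0.01% NP-40, 0.01% BSA; read 525/598 nm at 0 and 30 min.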
HP1b chromo inh: HTS for Inhibitors of HP1-beta Chromodomain Interactions with Methylated Histone Tails. Potency, µM (top dose mostly 114 µM), for the others: at the top dose activity change, negative = inhibition, usual class: inhibitors. Chromobox protein homolog 1 (Homo sapiens), P83916. 0.56% of 390,000 active. AID 540317, 2011. AlphaScreen HP1-beta / biotin-H3K9me3 peptide binding; further: nearly all actives have a fitted effect of over 70% in size
Target sequence (P83916 whole entry, looked up): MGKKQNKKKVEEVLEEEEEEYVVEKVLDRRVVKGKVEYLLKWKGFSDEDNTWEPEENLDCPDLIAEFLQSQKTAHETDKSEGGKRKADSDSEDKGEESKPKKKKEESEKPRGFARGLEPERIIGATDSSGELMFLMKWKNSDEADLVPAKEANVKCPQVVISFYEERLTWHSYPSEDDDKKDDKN
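Compound inhibition of the preformed complex between 50 nM HP1-beta and 50 nM biotinylated H3K9me3 peptide was read by AlphaScreen. Buffer was PBS pH 7.4 with 0.01% Tween-20. Incubations ran 30 min at room temperature, with 10 ug/mL donor/acceptor beads.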
G9a block: qHTS Assay for Inhibitors of Histone Lysine Methyltransferase G9a; Potency, µM (top dose mostly 102 µM), without a hit: at the top dose activity, negative = inhibition, hits mostly inhibitors; 8.8% of 350,000 active; G9a H3K9 monomethylation, AlphaScreen, 2 h; Histone-lysine N-methyltransferase EHMT2 (Homo sapiens), Q96KQ7; further: on the % scale 0 is the no-effect control and ±100 the full control effect; nearly all actives have a fitted effect of over 75% in size
Target sequence (Q96KQ7 913-1193 limits assumed): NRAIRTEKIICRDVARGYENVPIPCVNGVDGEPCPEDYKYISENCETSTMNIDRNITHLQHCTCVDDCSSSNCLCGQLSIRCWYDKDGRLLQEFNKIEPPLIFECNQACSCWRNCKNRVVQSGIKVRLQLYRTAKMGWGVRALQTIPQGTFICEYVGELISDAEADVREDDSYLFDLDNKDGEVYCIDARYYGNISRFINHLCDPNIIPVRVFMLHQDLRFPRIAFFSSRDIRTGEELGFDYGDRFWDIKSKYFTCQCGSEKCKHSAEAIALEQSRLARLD
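Readings reflect AlphaScreen signal from monomethyl-H3K9 antibody detection. HMT at 20 nM; substrate b-H3K9 500 nM; cofactor SAM 20 uM; 2 h RT reaction; compounds tested as titrations in qHTS with 15 min preincubation.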
12-LOX inh: Primary qHTS assay for inhibitors of human arachidonate 12S-lipoxygenase (ALOX12): Round 2; purified 12hLO, xylenol orange hydroperoxide absorbance; Potency, µM (highest dose often 108 µM), for inactives: at the highest dose activity change, negative = inhibition, hits mostly inhibitors; 1.1% of 580,000 active; AID 1671190, 2021; further: on the % scale 0 is the no-effect control and ±100 the full control effect
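Hydroperoxide product was detected by ferrous iron/xylenol orange as the 573 to 405 nm absorbance ratio. Arachidonic acid at 40 uM (final) was turned over for 30 min at room temperature by 150 nM human 12hLO, pH 7.0 Hepes buffer, after 15 min compound preincubation.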
JMJD2A Tudor inh: qHTS Assay for Inhibitors of JMJD2A-Tudor Domain; 4.4% of 390,000 active; Lysine-specific demethylase 4A (Homo sapiens), O75164; AlphaScreen JMJD2A-Tudor / H3K4me3 peptide binding; Potency, µM (doses to about 114 µM), without a hit: top-dose activity change, negative = inhibition, most hits filed as inhibitors; further: on the % scale 0 is the no-effect control and ±100 the full control effect; nearly all actives have a fitted effect of over 50% in size
* = called active by the depositor; u = inconclusive; x = not tested or not shown; ! = not active in a repeat; [ ] = remark or other dose. Most compounds without a hit are left out; they make up all but 8.7% or so of the library. The call rests on the fitted dose curve; in most records, active means well fitted curve in the direction sought with a large enough effect; inconclusive means small, poorly fitted or top-dose-only effect, or another doubt; inactive means no such curve, though single readings can be large; an effect the other way counts as inactive or inconclusive. Potency means the concentration at half of the fitted maximal effect.

SMILES	BAZ2B inh	Sfp inh	HP1b chromo inh	G9a block	12-LOX inh	JMJD2A Tudor inh
COc1cc(C(F)(F)F)c(C(=O)N(C)Cc2cccc(Cl)c2)cn1	3%	11%	24%	10%	u	7%
Cc1ccccc1-n1cc(-c2ccnc(NC(C)Cc3ccncc3)n2)cn1 (stereo unspecified)	x	x	x	x	79%	x
CCOc1ccc2ncc(S(=O)(=O)c3ccccc3)c(N3CCN(c4ccccc4)CC3)c2c1	x	x	-15%	x	-15%	u
CCS(=O)(=O)N1C[C@@H](C(=O)N2CCCCCC2)[C@H](c2ccncc2)C1	x	x	x	x	0%	x
COC(=O)c1ccccc1N/C=C1\CCc2c(c(C)nn2-c2ccccn2)C1=O	-24%	45µM*	19%	u	225%	-31%
Cc1cccc(-n2cnc(C(=O)NNC(=S)Nc3ccc(Cl)cc3)c2)n1	11µM*	12%	19%	8.9µM*	-11%	35µM*
CCN(CC)CCC(c1ccc(OC)cc1)c1c(OC)cc(OC)c2c(C)cc(=O)oc12 (stereo unspecified)	x	-19%	17%	x	x	-26%
CCOc1ccc(C(=O)NC(C)(C)CC)cc1	-1%	12%	-1%	3%	5%	-3%
COc1ccccc1CC(=O)OCC(=O)N1CCN(c2ccc(F)cc2)CC1	x	x	38%	x	1%	-17%
COc1ccccc1CNC(=O)c1ccc2[nH]c(C)c(C)c2c1	50µM*	x	u	u	3%	u
Cc1nnsc1C(=O)NNc1ccc(Cl)cc1	-9%	1%	34%	x	145%	1%
CC(C)(C)C1CCc2c(sc(NC(=O)c3cc(-c4ccc(F)cc4)on3)c2C#N)C1 (stereo unspecified)	1%	x	9%	u	-15%	-5%
O=C(C1CCCCC1)N1CCC2(CC1)NC(=O)N(c1cccc(F)c1)N2	x	x	x	x	1.4µM*	x
CN1CCN(C(=O)c2cc3c(=O)n4ccccc4nc3s2)CC1	6%	9%	-16%	50µM*	-22%	-13%
NC(=S)N/N=C\c1ccc(-c2cccc(Cl)c2Cl)o1	-5%	-17%	3%	-45%	u	-18%
CCn1c(NC(=O)COc2ccc(C)cc2)nc2ccccc21	x	x	x	x	-4%	x
Cc1cc(OC(=O)c2ccco2)c(Sc2ccccc2[N+](=O)[O-])c(=O)o1	u	u	-7%	32µM*	x	u
Cc1ccc(CN2CCCC3(COc4ccccc4C(=O)N3)C2)cc1 (stereo unspecified)	x	x	x	x	-1%[176 µM]	x
C=CCOc1ccc2c(c1)c(=O)cc(C(=O)O)n2CC	-6%	14%	40%	45µM*	u	-13%
COc1ccc(/C=C2\CCc3ccccc3C2=O)cc1CN1CCOCC1	u	7%	-20%	35µM*	u	u
O=C(Nc1cccc(F)c1)N1CCC(Oc2ncccc2C(=O)N2CCOCC2)C1 (stereo unspecified)	x	x	x	x	27%	x
COc1ccc(NC(=O)c2cccnc2)c([N+](=O)[O-])c1	-6%	6%	20%	-8%[12.7 µM]	2%	-11%
CC(=O)Nc1ccc(NC(=O)CC2C(=O)NCCN2C(=O)CN2CCN(c3ncccn3)CC2)cc1 (stereo unspecified)	x	x	x	x	11%	x
N#Cc1c(-c2ccco2)cc(-c2ccc(F)cc2)nc1N	-11%	28µM*	54%	u	5.6µM*	-24%
Cc1ccc(NC(=O)c2cc(N3C(=O)C=CC3=O)ccc2N2CCOCC2)cc1	u	4.5µM*	u	1µM*	10µM*	11µM*
SMILES	BAZ2B inh	Sfp inh	HP1b chromo inh	G9a block	12-LOX inh	JMJD2A Tudor inh
O=c1c(CCc2ccccc2)nc2cnc(N3CCNCC3)nc2n1CCc1ccccc1	x	40µM*	x	7%[12.7 µM]	-4%	x
Cc1cc(C)c2nc(NC(=O)c3ccc(S(=O)(=O)N4CCC(C)CC4)cc3)sc2c1	1%	x	24%[57 µM]	2%[59 µM]	0%	0%
CC(=O)Nc1ccc(NC[C@@H]2C=C(C)[C@H](Cc3nnc(C)o3)C[C@H]2C(C)C)cn1	x	x	x	x	43%[176 µM]	x
CCOc1ccc(C(=O)c2cn(CC(=O)Nc3cc(OC)cc(OC)c3)c3ccc(F)cc3c2=O)cc1	89µM*	x	26%	u	-32%	-33%
Clc1ccc(-c2csc(NNC3=NCCCCC3)n2)cc1	-7%[57.1 µM]	56µM*	-26%	5%[2.33 µM]	u	u
CSCc1nnc(NC(=O)c2ccc(S(=O)(=O)N(CC(C)C)CC(C)C)cc2)o1	-35%	26%	x	-3%[59 µM]	x	x
Cc1ccc(CCNC(=O)CS(=O)(=O)Cc2nc(-c3ccc(C)cc3)oc2C)cc1	x	x	x	x	3%	x
N#Cc1c(NC(=S)NC(=O)c2ccccc2)sc2c1CCC2	-31%	22µM*	-3%	2.8µM*	u	45µM*
O=C(CC(c1cccs1)S(=O)(=O)c1ccccc1)c1ccc(F)cc1 (stereo unspecified)	-24%	-2%	30%	8.9µM*	-14%	9%
COc1cc(/C=C2\C(=N)N3N=C(C)SC3=NC2=O)cc(OC)c1OCCOc1ccccc1C	-9%	2%	-7%	12%[0.501 µM]	14%	-27%
O=C1c2oc3ccc(F)cc3c(=O)c2C(c2ccncc2)N1CCN1CCOCC1 (stereo unspecified)	4%	-2%	x	50µM*	x	x
CC(C)OC(=O)c1cn(-c2ccccc2)nc1-c1ccco1	-9%	8.9µM*	17%	7.9µM*	-79%	-16%
Cc1ccc(CSc2nnc(SCC(=O)N/N=C/C=C/c3ccco3)s2)cc1	50µM*	40µM*	5%	u	-28%	-13%
CCOC(=O)c1nn(Cc2ccccc2)c2c1CN(C(=O)CC1C(=O)Nc3ccc(OC)cc31)CC2 (stereo unspecified)	x	x	x	x	76%	x
CCOc1ccccc1NC(=O)C(NCCc1ccc(OC)cc1)c1ccccc1 (stereo unspecified)	50µM*	u	83%	x	0%	24%
O=C1CC(Sc2nnc(-c3ccccc3)o2)C(=O)N1c1ccccc1 (stereo unspecified)	10%	22µM*	3%	u	0%	-8%
COc1cc(N(Cc2ccccc2)Cc2ccccc2)c2ncn(C(C)C)c2c1	u	x	10%	16%[2.33 µM]	-7%	u
N[C@H](C(=O)N[C@@H]1C(=O)N2C(C(=O)O)=C(Cl)CS[C@@H]12)c1ccccc1	x	35µM*!	x	8.9µM*!	x	x
C=C1CCN(c2ccc(C(=O)NCc3ccccc3)cc2[N+](=O)[O-])CC1	u	0%	-6%	22µM*	13%	u
Cc1ccc([N+](=O)[O-])c(OCCN2CCC(Cc3ccccc3)CC2)c1	22µM*	u	u	u	u	3.2µM*
NC(=O)[C@@H]1CCCCNc2c(F)cc([N+](=O)[O-])cc2C(=O)N[C@@H](CCCN=C(N)N)C(=O)NCC(=O)N1	-11%	7%	33%	-16%	-9%	-25%
CC1CCN(C(=O)c2ccc(-c3ccccc3Cl)o2)CC1	u	x	u	40µM*	-5%	113%
